Screens deposited in PubChem BioAssay by National Center for Advancing Translational Sciences (NCATS).
Only some compounds are listed: those with a hit (about 0.52% of all), similar ones and a draw of the others.
PINK1 modulator: PINK1 expression modulation. PINK1 immunofluorescence, high-content cytometry, 24 h. Potency, µM (top dose mostly 76.6 µM), hits mostly activators. AID 624263. 410,000 compounds, 0.2% hits; active means well fitted activation curve with a large enough effect; inconclusive means small, poorly fitted or top-dose-only effect; cell line not stated here; further: nearly all actives have a fitted effect of over 65% in size
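A stable cell line was treated with compounds at 5 concentrations for 24 hours, with CCCP as control. PINK1 levels and mitochondrial localization were measured by immunofluorescence with mitochondrial, cell and nuclear markers after fixation, read by laser-scanning cytometry.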
Vif-APOBEC3F blk: inhibitors of Vif-A3F interaction. Potency, µM (series often up to 46.1 µM). 390,000 compounds, 0.2% hits. HeLa A3F-eYFP + Vif (tagged APOBEC3F with the HIV-1 protein that degrades it), YFP fluorescence increase; further: nearly all actives have a fitted effect of over 65% in size
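Fluorescence increase (Ex 488/Em 500-530) after overnight compound treatment at 37 deg C flags inhibition of Vif-driven A3F-eYFP loss in stable HeLa A3F-eYFP/Vif cells seeded overnight beforehand.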
Vif-A3G inh: blocks the Vif interaction with human APOBEC3G; HeLa A3G-eYFP + Vif (tagged APOBEC3G with the HIV-1 protein that degrades it), YFP fluorescence, overnight; Potency, µM (top dose mostly 46.1 µM), hits mostly inhibitors; 410,000 compounds, 0.076% hits; AID 602310; further: nearly all actives have a fitted effect of over 60% in size
Target sequence (Q9HC16 whole entry, looked up): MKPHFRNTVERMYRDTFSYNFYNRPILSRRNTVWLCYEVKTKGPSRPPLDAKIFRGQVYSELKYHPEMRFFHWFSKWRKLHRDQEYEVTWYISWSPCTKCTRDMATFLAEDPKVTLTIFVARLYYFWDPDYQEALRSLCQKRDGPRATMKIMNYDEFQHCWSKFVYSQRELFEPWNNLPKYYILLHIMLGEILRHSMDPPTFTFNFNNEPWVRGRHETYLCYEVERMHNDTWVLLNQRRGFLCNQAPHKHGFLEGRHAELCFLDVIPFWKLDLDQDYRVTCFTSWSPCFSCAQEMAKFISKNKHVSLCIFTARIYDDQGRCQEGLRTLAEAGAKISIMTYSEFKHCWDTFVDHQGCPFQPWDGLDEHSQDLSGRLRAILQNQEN
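HeLa cells stably expressing Vif and C-terminally eYFP-tagged A3G, seeded overnight at 37 deg C, then exposed to compound by pintool overnight at 37 deg C. Rise in yellow fluorescence (Ex 488/Em 500-530, Acumen) marks blocked Vif-driven A3G degradation.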
Epigenetic reg: derepresses silenced GFP reporter in murine cells | murine LDR cells, GFP reporter derepression, 30 h | Potency, µM (series often up to 53.9 µM), usual class: activators | 280,000 compounds, 0.2% hits | AID 1865; further: nearly all actives have a fitted effect of over 60% in size
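Murine LDR cells carrying a silenced, genomically integrated CMV-driven GFP reporter were exposed to compound for 30 hours at 37 C. After PBS washes, GFP-positive cells (20–120 um objects) were counted by laser-scanning microplate cytometry.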
Hits are given with their value; - = inactive; ? = inconclusive; . = no result given. Unless noted, the call rests on the fitted dose curve; in most records, active means well fitted curve in the direction sought with a large enough effect; inconclusive means small, poorly fitted or top-dose-only effect, or another doubt; inactive means no such curve, though single readings can be large; an effect the other way counts as inactive or inconclusive.

SMILES | PINK1 modulator | Vif-APOBEC3F blk | Vif-A3G inh | Epigenetic reg
COc1cc(=O)n2c(c1C(=O)NCc1ccco1)CCN(Cc1ccc(F)cc1Cl)CC2 | - | . | . | .
Nc1c(C(=O)c2ccccc2)sc2nsc(SCCN3CCOCC3)c12 | - | 3.5µM | ? | ?
COc1cc(N2CCCC2)c(OC)cc1/C=c1/sc2nc3ccccc3n2c1=O | . | . | . | 2.8µM
Cc1oc(-c2cccc(C(F)(F)F)c2)nc1CN1CCOCC1 | - | - | - | 11µM
C[C@@H]1CN(Cc2ccc3c(c2)CN(C(=O)c2ccc(Oc4ccccc4)o2)CCO3)C[C@H](C)O1 | - | . | . | .
CC1(C)Cc2nc3sc4c(=O)n(CC(=O)NCc5ccco5)cnc4c3cc2CO1 | 11µM | - | ? | -
N#CCSc1ccccc1NC(=O)COC(=O)CCNC(=O)c1ccc([N+](=O)[O-])cc1 | - | 22µM | - | .
CN1C(=O)/C(=C\c2ccc(N(C)C)cc2)OC1=S | 32µM | - | ? | .
COCC(=O)Nc1cc(C(=O)N2CCCCC2c2nccn2C)cc2nc(-c3ccccc3)n(C)c12 (stereo unspecified) | - | . | . | .
COc1ccc(O)c(CN2CCC3(CC2)c2ccccc2[C@@H](NC(=O)c2cccc(F)c2)[C@@H]3OC)c1 | - | . | . | .
O=C(Oc1ccc2c(c1)OCO2)c1ccc(Br)c(S(=O)(=O)N2CCOCC2)c1 | 11.2µM | - | - | -
CCSc1nnc(C(C)NS(=O)(=O)c2cccc(Cl)c2C)n1C (stereo unspecified) | - | . | . | .
CCOc1ccc(OCC)c(Nc2nc3ccc(Cl)cc3n3cnnc23)c1 | - | . | . | 22.4µM
CCN1/C(=C/c2ccc3cc(C)cc(C)c3[n+]2CC)Sc2cc(C)ccc21 | - | - | ? | 15.8µM
CCOC(=O)c1c(CN(CC)CC)n(-c2ccccc2)c2ccc(O)cc12 | - | - | 12.6µM | .
Cc1cc(C)cc(OC(C)C(=O)Nc2nonc2-c2ccc(Br)cc2)c1 (stereo unspecified) | 15.8µM | . | . | -
CC(C)=NNC(=O)c1c(O)c2ccccc2[nH]c1=O | 40µM | - | - | -
COc1ccccc1C1CN(Cc2cccnc2)Cc2ccccc2O1 (stereo unspecified) | - | . | . | .
COc1cc(C(=O)Nc2ccc(N(C)C)cc2)cc(OC)c1OC | 11µM | - | ? | -
COCC(=O)Nc1cc(C(=O)N2CC3CCCC2C3)c2c(c1)nc(-c1ccncc1)n2C (stereo unspecified) | - | . | . | .
CCOCCCNc1nc2c(C)cccn2c(=O)c1/C=C1\SC(=S)N(C(C)CC)C1=O (stereo unspecified) | - | - | ? | 3.16µM
Cc1ccc(NC(=O)c2cc3ccccc3oc2=N)cc1 | - | - | - | .
CCc1nnc(NC(=O)Nc2ccc(Cl)cc2)s1 | - | - | - | -
COc1ccccc1C1CN(Cc2cccc(O)c2)Cc2ccccc2O1 (stereo unspecified) | - | . | . | .
CN1C/C(=C\c2ccc(N3CCOCC3)cc2)C(=O)/C(=C/c2ccc(N3CCOCC3)cc2)C1 | - | 25µM | ? | ?
SMILES | PINK1 modulator | Vif-APOBEC3F blk | Vif-A3G inh | Epigenetic reg
O=C(Nc1ccc(Cl)cc1)Nc1nnc(CSCc2ccc(Cl)cc2)s1 | 11.2µM | - | - | -
COc1cc(NC(=O)c2noc3c2CCC3)c(OC)cc1Cl | 11µM | - | - | -
Fc1ccc(NC(=S)NCCc2ccc(Cl)cc2)cc1 | - | - | - | -
CC(C)Cc1nc2cc(NS(=O)(=O)N(C)C)cc(C(=O)N3CCc4ccccc4C3)c2n1C | - | . | . | .
O=C(Nc1cccc(-c2nc3ncccc3o2)c1)c1sc2cc(Cl)ccc2c1Cl | 10µM | - | - | -
Cc1ccc2nc(/C(C#N)=C\c3cc(C)n(-c4cccc([N+](=O)[O-])c4)c3C)[nH]c2c1 | ? | - | - | -
CC(C)c1cccc(-c2ccc3c(c2)S(=O)(=O)c2cccc(C(=O)NCc4ccccc4)c2C3=O)c1 | - | 10µM | - | .
N#Cc1c(-c2ccc(Cl)cc2)n(O)c2ccccc12 | 35µM | - | - | .
COc1ccccc1C1CN(Cc2ccc(Sc3nncn3C)o2)Cc2ccccc2O1 (stereo unspecified) | - | . | . | .
COCC1CCCN(Cc2ccc3c(c2)CN(C(=O)c2ccc(OC)nc2OC)CCO3)C1 (stereo unspecified) | - | . | . | .
O=[N+]([O-])/C=C\c1ccc(N2CCCC2)c(F)c1 | - | 25.1µM | ? | -
COc1ccc(OC)c(NC(=O)Cn2cnc3onc(-c4ccc(Cl)cc4)c3c2=O)c1 | - | - | 1.3µM | -
O=C(Nc1ncc(S(=O)(=O)c2ccc([N+](=O)[O-])cc2)s1)c1ccc2ccccc2c1 | 14.1µM | - | - | -
COC(=O)[C@@H]1[C@@H]2C[C@H]3c4[nH]c5cc(OC)ccc5c4CCN3C[C@@H]2C[C@H](OC(=O)c2cc(OC)c(OC)c(OC)c2)[C@H]1OC | . | . | . | -
c1csc(-c2nnc(NC3CCCCC3)c3ccccc23)c1 | 32µM | - | - | -
CC(C)C(NS(C)(=O)=O)c1nnc2n1CCN(Cc1ccc3cccnc3c1)CC2 (stereo unspecified) | - | . | . | .
Cc1ccc(CN2CCOc3ccc(CN4CCC(O)(c5cccnc5)CC4)cc3C2)cc1 | - | . | . | .
CN(C)c1ccc(/C=C/c2ccnc3ccccc23)cc1N | - | . | ? | .
Cc1ccc(CNc2nc(CN3CCCCC3c3cccnc3)nc3ccccc23)o1 (stereo unspecified) | - | . | . | .
CCCSc1nnc(NC(=O)Nc2ccc(F)cc2)s1 | 14.1µM | - | - | -
Cc1oc(-c2cccc(C(F)(F)F)c2)nc1CN1CCC[C@H]1CO | - | - | - | -
Cc1noc(C)c1C(=O)OCC(=O)Nc1ccccc1SCC#N | - | 22µM | - | .
CC(C)c1c(C(=O)N2CCCCC2c2cccnc2)cnn1-c1nccc(-c2cccs2)n1 (stereo unspecified) | - | . | . | .
CCc1cc(C(=O)NCC2Cc3cc(C)cc(-c4cc(C(C)=O)ccc4F)c3O2)n(C)n1 (stereo unspecified) | - | . | . | .
Cc1cccc(C)c1NC1=C(Cl)C(=O)OC1OC(=O)c1ccccc1 (stereo unspecified) | - | - | - | -
SMILES | PINK1 modulator | Vif-APOBEC3F blk | Vif-A3G inh | Epigenetic reg
COc1cc(Nc2nc3ccccc3nc2NS(=O)(=O)c2ccc([N+](=O)[O-])cc2)cc(OC)c1OC | - | - | - | .
CN1C/C(=C/c2ccncc2)C(=O)/C(=C/c2ccncc2)C1 | - | ? | - | .
COc1cc([C@@H]2[C@H]3CNCC=C3C(C#N)=C(N)C2(C#N)C#N)ccc1OC(C)C | - | ? | ? | ?
CSc1cccc(NC(=O)c2cc3c(COC(C)=O)cnc(C)c3oc2=O)c1 | - | 10µM | ? | -
Oc1ccc(/C=C/c2ccnc3ccccc23)cc1 | - | - | - | -
COc1ccc2c(c1)-c1nc(-n3ncc(C(=O)N(C)CC4CCCN(C)C4)c3C)ncc1CC2 (stereo unspecified) | - | . | . | .
Cc1cnc(C)c(-c2ccc(F)c3c2OC(CNC(=O)/C=C/c2cccs2)C3)n1 (stereo unspecified) | - | . | . | .
CN(C)S(=O)(=O)c1cccc(N=C2NN=C(c3ccccc3)CS2)c1 | 32µM | - | - | -
Cc1cc(NC(=O)/C(C#N)=C\c2ccc(-c3ccc(SC(F)F)cc3)o2)n(-c2ccccc2)n1 | ? | 10µM | ? | .
CC[N+](C)(C)c1ccc(/C=C/c2ccncc2)cc1 | . | . | 10µM | .
CCN(c1ccc(N=Cc2c(O)n(Cc3ccc(OC)cc3)c(=O)c3ccccc23)cc1)C(C)C | - | - | ? | 2µM
CS(=O)(=O)Nc1ccc(C2=NN(S(C)(=O)=O)C(c3ccc4nccnc4c3)C2)cc1 (stereo unspecified) | - | 22µM | ? | -
